CYP2C9 inh: blocks human cytochrome P450 2C9; inhibition, % at 5 µM; CYP2C9 Supersomes, luciferin-H conversion, luminescence; 96,000 compounds, 20% hits;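 active = blocking of liver enzyme CYP2C9 beyond about 50% at 5 µM, limit read from the data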
CYP2C19 activ: cytochrome P450 2C19 (human) activation | activation factor at 5 µM | recombinant CYP2C19, luciferin-H EGE luminescence; active compounds read high; 0 = fully inhibited enzyme, 1 = untreated enzyme | 96,000 tested, under 10 active | P33261;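 active = activation factor of at least 2 at 5 µM in the primary screen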;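 note: 0 = wells with 2.5 mM tranylcypromine and 1 = vehicle-only wells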
Target sequence (P33261 whole entry, looked up): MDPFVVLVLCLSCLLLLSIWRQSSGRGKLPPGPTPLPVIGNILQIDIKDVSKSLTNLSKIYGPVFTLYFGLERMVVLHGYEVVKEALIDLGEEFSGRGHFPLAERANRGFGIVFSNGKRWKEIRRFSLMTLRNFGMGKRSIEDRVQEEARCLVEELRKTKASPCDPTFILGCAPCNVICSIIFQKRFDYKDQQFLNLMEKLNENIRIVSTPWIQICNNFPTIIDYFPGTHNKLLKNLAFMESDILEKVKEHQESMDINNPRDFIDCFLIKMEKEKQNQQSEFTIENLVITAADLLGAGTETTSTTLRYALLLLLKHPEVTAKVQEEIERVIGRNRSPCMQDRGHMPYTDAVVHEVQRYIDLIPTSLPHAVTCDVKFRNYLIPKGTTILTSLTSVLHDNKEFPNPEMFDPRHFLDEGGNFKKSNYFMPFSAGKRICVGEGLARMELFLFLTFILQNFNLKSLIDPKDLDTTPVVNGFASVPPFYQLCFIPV
CD11b adhes enh: enhancers of human CD11b/CD18 binding to fibrinogen; AID 1499; activation, % at 10 µM; K562 CD11b/CD18 adhesion to fibrinogen, ATPlite luminescence; 93,000 compounds, 0.07% hits; P05107+P11215;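 active = 10 µM primary screen giving 50% or more activity, confirmed by 40% or more on retest at that dose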
Mac1 fbg inh: CD11b/CD18-fibrinogen binding inhibition; P05107+P11215; K562 CD11b/CD18 adhesion to fibrinogen, ATPlite luminescence; Mn2+ added to activate the integrin; inhibition, % at 10 µM; 93,000 compounds, 0.54% hits; AID 1497;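 active = primary inhibition of 50% or more at 10 µM, then 40% or more on retest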
CYP2C9 act: activators of human CYP2C9; P11712; recombinant CYP2C9, luciferin-H conversion, luminescence; active compounds read high; factor 1 = untreated enzyme, 0 = blocked; activation factor at 5 µM; 96,000 compounds, 1.4% hits; AID 1024;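 active = activation factor of 2 or more for CYP2C9 at a 5 µM dose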;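 note: 0 = sulfaphenazole-blocked wells and 1 = vehicle-only wells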
CYP2C19 inhib: human CYP2C19 inhibition. P33261. CYP2C19 Supersomes, luciferin-H EGE luminescence, 30 min. inhibition, % at 5 µM. 96,000 compounds, 21% hits. AID 778;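 active = CYP2C19 inhibition above a set limit at 5 µM in the primary screen, cut at about 50% in these data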;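 note: plate controls were negative control wells for no effect and 2.5 mM tranylcypromine positive control for full effect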
The depositor's hits bear a star; x = no result given. Shown are actives, neighbours in structure and some others; about 28% of the full set was active somewhere.

SMILES	CYP2C9 inh	CYP2C19 activ	CD11b adhes enh	Mac1 fbg inh	CYP2C9 act	CYP2C19 inhib
O=[N+]([O-])c1cccc(/C=N/Nc2cc(Cl)nc(-c3ccccc3)n2)c1	18	1	x	x	0.8	4
CC(=O)c1ccc(NC(=O)CSCC(=O)Nc2ccc3ccccc3c2)cc1	55*	0.8	-5	1	0.5	15
CNc1cnn(-c2ccc(C)cc2)c(=O)c1Cl	-7	1	x	x	1.1	4
Cc1cc(C)cc(-n2nnnc2SCC(=O)Nc2nc(-c3ccc(F)cc3)cs2)c1	-124	0.8	x	x	2.2*	23
COc1ccc(S(=O)(=O)Nc2cccc(/C=C/C(=O)O)c2)cc1	x	x	-1	5	x	x
COc1ccc(/C(=C/c2ccc(OC(F)F)c(OC)c2)C(=O)O)cc1OC	x	x	2	-1	x	x
Cc1ccc(-c2noc(CSc3nnc(-c4ccncc4)n3-c3ccc(C)cc3)n2)cc1	84*	0.1	x	x	0.2	86*
CC(=O)C(Sc1ccc2nnc(-c3ccc(F)cc3)n2n1)C(C)=O	70*	0.9	-2	0	0.3	13
CC(NCc1ccc2c(c1)OCO2)C(=O)NC1CCCc2ccccc21 (centres undefined)	7	0.5	-2	4	0.9	50
CC(=O)N1CCc2cc(S(=O)(=O)NCCC(=O)Nc3cccc(C)c3)ccc21	33	0.9	-2	-21	0.7	6
COc1ccc(-n2c(C)cc(C=O)c2C)cc1Cl	16	0.4	x	x	0.8	59*
O=C(CN(Cc1ccccc1)C(=O)c1cc2c(s1)CCC2)NCc1cccs1	75*	0.8	x	x	0.2	18
CCOC(=O)Cc1csc(NC(=O)c2ccncc2)n1	56*	0.2	x	x	0.4	78*
CC1(N2CCOCC2)CC2(O)C(=[N+]1[O-])CCc1c2no[n+]1[O-] (centres undefined)	0	1	-1	-6	1	0
Cc1ccc(C(=O)CSc2ncn[nH]2)cc1	53*	0.5	-5	-5	0.5	49
COc1ccc(N2C(=O)c3ccccc3NC23CCCCC3)cc1	64*	0.5	-2	-9	0.4	49
CC1CCCN(c2nc3ccccc3nc2C(C#N)C(=O)OC2CCCCC2)C1 (centres undefined)	17	1	-2	11	0.8	3
CCc1ccc(C(=O)CSc2ncn[nH]2)cc1	31	0.3	1	-2	0.7	75*
O=C(O)c1c(Cl)c(Cl)c(Cl)c(Cl)c1C(=O)N1CCCC1	-3	1	-3	-7	1	-4
CCCC(C(=O)NCc1ccco1)N(C(=O)CNS(=O)(=O)c1ccccc1)c1ccccc1OC (centres undefined)	12	0.6	10	-2	0.9	40
O=C(Nc1ccccc1C(=O)OCc1nnc(-c2ccccc2)o1)c1ccco1	95*	0.2	8	30	0	76*
Cc1c(N(C(=O)Nc2ccccc2)C2=NCC(C)S2)c(=O)n(-c2ccccc2)n1C (centres undefined)	74*	0.7	-3	-3	0.3	32
COc1cc(C(=O)N[C@H](C(=O)NC2CCCCCC2)C(C)C)cc(OC)c1OC	25	0.9	-6	0	0.7	11
CNC(=O)Nc1ccccc1C(=O)NCc1ccccc1	14	0.6	-2	1	0.9	37
CCOC(=O)C1CCCN(S(=O)(=O)c2ccc(Br)s2)C1 (centres undefined)	26	0.2	3	11	0.7	83*
SMILES	CYP2C9 inh	CYP2C19 activ	CD11b adhes enh	Mac1 fbg inh	CYP2C9 act	CYP2C19 inhib
CCC1(C)CC(CCNS(=O)(=O)c2ccc(C)cc2)(c2ccc(C)cc2)CCO1 (centres undefined)	53*	0.3	x	x	0.5	69*
COc1ccc(CCC(=O)NC2=NCCS2)cc1OC	-69	0.4	-4	-11	1.7	61*
COC(=O)c1cccc(NS(=O)(=O)c2cccs2)c1C	74*	0.9	-8	8	0.3	14
COc1ccc(Oc2nc(SC)nc3ccccc23)cc1	-6	1	-1	-2	1.1	1
CCCCN(C(=O)NC(=O)Nc1ccccc1C)S(C)(=O)=O	53*	0.7	x	x	0.5	27
CC1(C)Cc2c(ccc3ccccc23)C(=O)N1	-52	0.8	x	x	1.5	19
COc1ccc(/C=N/NC(=O)c2cc(-c3ccc4c(c3)OCO4)n[nH]2)cc1OC	x	x	10	13	x	x
O=C(c1cc(C2CC2)on1)N1CCN(C(c2ccccc2)c2ccccc2)CC1	16	1	4	4	0.8	-4
N#CCCN1CCN(S(=O)(=O)c2ccc3c(c2)OCCCO3)CC1	8	0.2	2	-8	0.9	82*
COCCn1c(C)cc(C2=NNC(=Nc3ccccc3F)SC2)c1C	38	0.5	25	30	0.6	53*
COc1cc(S(=O)(=O)NCCCN2CCOCC2)ccc1Cl	-141	0.3	0	-5	2.4*	75*
CCOC(=O)C1=C(C)N=C2SC(C)C(=O)N2C1c1ccc(OC(C)=O)c(OCC)c1 (centres undefined)	63*	0.3	4	-21	0.4	65*
CC(=O)Nc1ccc(S(=O)(=O)N2CCN(c3cccc(C)c3C)CC2)cc1	75*	0.6	0	0	0.2	40
CCCOc1nc2c(c(=O)n(C)c(=O)n2C)n1Cc1cccc2ccccc12	47	0.8	-6	33	0.5	24
O=c1c2cc3c(cc2[nH]c(=S)n1Cc1ccco1)OCO3	11	0.2	1	-4	0.9	78*
Cc1ccc(-c2nnc(SCC(=O)Nc3nc4c(s3)CCCC4)n2C)cc1	35	0.9	-1	0	0.7	7
CCOc1cc(/C=C2\N=C(C)OC2=O)cc(Br)c1OCC(=O)OC	-17	1.1	-3	14	1.2	-10
O=C(Nc1ccc(Br)c(Cl)c1)c1ccco1	43	0.3	-2	-4	0.6	66*
c1ccc(-c2cnnc(N3CCCCC3)n2)cc1	43	0.2	-3	-3	0.6	83*
COc1ccccc1-c1cc(-c2ccc(C)cc2)nc(SCc2nnc(-c3ccccc3)o2)c1C#N	69*	0.9	-3	-21	0.3	14
COC(=O)c1ccccc1NC(=O)CN1CCN(C23CC4CC(CC(C4)C2)C3)CC1	53*	0.7	-4	-1	0.5	33
Cc1onc(-c2ccccc2)c1C(=O)Nc1nc(-c2ccccc2)cs1	72*	0.3	4	-5	0.3	70*
Cc1ccc(-c2cc(C(=O)NCc3ccccn3)no2)cc1	47	0.5	4	4	0.5	46
COc1ccc(OC)c(C2C3=C(CCCC3=O)NC3=C2C(=O)CCC3)c1	-6	1	-4	-3	1.1	2
